# Data reported in the supplement of paper PMC10646978.
# ± gives the standard deviation.
# Key:
# Details in all cases: modulator concentration 10 µM
# [1] = test system: RAW-Dual (murine macrophage reporter line); experiment: NF-kB reporter (SEAP) activity fold change vs agonist alone; higher = enhanced NF-kB activity
# Summary of the method: (§1)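 In 384-well plates holding 50 000 RAW-Dual murine macrophage reporter cells per well, compound at 10 μM final was pre-incubated for 1 hour at 37 °C, after which a PRR agonist was added overnight. Supernatant SEAP read with QUANTI-Blue at 620 nm absorbance reported NF-κB, and Lucia luciferase read with QUANTI-Luc luminescence reported IRF. Fold change values come from dividing each reporter signal by the mean of agonist-only control wells on the same plate, averaged over replicate plates with propagated errors.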
# [2] = test system: RAW-Dual (murine macrophage reporter line); experiment: IRF reporter (Lucia luciferase) activity fold change vs agonist alone; higher = enhanced IRF activity
# Summary of the method: as §1
# [3] = test system: RAW-Dual (murine macrophage reporter line); experiment: viability score (confluency relative to resting cells, overnight) (fraction); higher = more viable, active = viable (0.7 or more)
# Summary of the method: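 A compound met the cutoff when both of two confluency masks exceeded 70% of resting cells. Those masks were made with IncuCyte software from IncuCyte images of RAW-Dual macrophages treated overnight at 10 μM final. This is the basis of the viability score, which is confluency relative to resting cells.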
# [4] = agonist: CpG ODN 1826 0.5 ug/mL
smiles,measurement,setting,value
O=C(NN=Cc1c(O)ccc2ccccc12)c1ccccc1,NF-kB reporter,[1]; [4],1.48 ± 0.12
same,NF-kB reporter,[1]; agonist: LPS 0.1 ug/mL,1.19 ± 0.08
same,NF-kB reporter,[1]; agonist: MPLA […],1.12 ± 0.054
same,IRF reporter,[2]; agonist: 3'3'-cGAMP 10 ug/mL,0.752 ± 0.11
same,IRF reporter,[2]; agonist: LPS 0.1 ug/mL,1.23 ± 0.077
same,IRF reporter,[2]; agonist: MPLA […],1.14 ± 0.12
same,viability score,[3],0.979 (active)
Nc1nc(=O)n([C@@H]2CS[C@H](CO)O2)cc1F,NF-kB reporter,[1]; [4],1.59 ± 0.24
same,NF-kB reporter,[1]; agonist: LPS 0.1 ug/mL,1.3 ± 0.46
same,NF-kB reporter,[1]; agonist: MPLA […],1.21 ± 0.073
same,IRF reporter,[2]; agonist: 3'3'-cGAMP 10 ug/mL,0.62 ± 0.15
same,IRF reporter,[2]; agonist: LPS 0.1 ug/mL,0.98 ± 0.22
same,IRF reporter,[2]; agonist: MPLA […],0.836 ± 0.21
same,viability score,[3],1 (active)
O=[N+]([O-])c1ccc(OCC(O)CN2CCN(c3ccccc3)CC2)cc1 (stereo not given),NF-kB reporter,[1]; [4],0.91 ± 0.072
same,NF-kB reporter,[1]; agonist: LPS 0.1 ug/mL,1.02 ± 0.059
same,NF-kB reporter,[1]; agonist: MPLA […],0.964 ± 0.086
same,IRF reporter,[2]; agonist: 3'3'-cGAMP 10 ug/mL,0.982 ± 0.024
same,IRF reporter,[2]; agonist: LPS 0.1 ug/mL,1.42 ± 0.19
same,IRF reporter,[2]; agonist: MPLA […],1.15 ± 0.15
same,viability score,[3],1.01 (active)
Cc1cccc(C(=O)N2N=C(c3ccccc3)CC2(O)C(F)(F)F)c1 (stereo not given),NF-kB reporter,[1]; [4],1.29 ± 0.1
same,NF-kB reporter,[1]; agonist: LPS 0.1 ug/mL,1.13 ± 0.062
same,NF-kB reporter,[1]; agonist: MPLA […],1.46 ± 0.087
same,IRF reporter,[2]; agonist: 3'3'-cGAMP 10 ug/mL,1.58 ± 0.049
same,IRF reporter,[2]; agonist: LPS 0.1 ug/mL,3.2 ± 0.32
same,IRF reporter,[2]; agonist: MPLA […],1.79 ± 0.12
same,viability score,[3],0.254 (inactive)
O=S(=O)(N=Cc1c(O)ccc2ccccc12)c1cccs1,NF-kB reporter,[1]; [4],1.05 ± 0.23
same,NF-kB reporter,[1]; agonist: LPS 0.1 ug/mL,1 ± 0.079
same,NF-kB reporter,[1]; agonist: MPLA […],0.876 ± 0.12
same,IRF reporter,[2]; agonist: 3'3'-cGAMP 10 ug/mL,0.74 ± 0.022
same,IRF reporter,[2]; agonist: LPS 0.1 ug/mL,0.988 ± 0.15
same,IRF reporter,[2]; agonist: MPLA […],0.992 ± 0.2
same,viability score,[3],0.999 (active)
CCc1nc2ccccc2[nH]1,NF-kB reporter,[1]; [4],1.04 ± 0.18
same,NF-kB reporter,[1]; agonist: LPS 0.1 ug/mL,0.954 ± 0.076
same,NF-kB reporter,[1]; agonist: MPLA […],1.06 ± 0.1
same,IRF reporter,[2]; agonist: 3'3'-cGAMP 10 ug/mL,0.998 ± 0.028
same,IRF reporter,[2]; agonist: LPS 0.1 ug/mL,1.23 ± 0.12
same,IRF reporter,[2]; agonist: MPLA […],1.44 ± 0.21
same,viability score,[3],1.01 (active)
NCCCC[C@H](N[C@@H](CCc1ccccc1)C(=O)O)C(=O)N1CCC[C@H]1C(=O)O,NF-kB reporter,[1]; [4],1.01 ± 0.076
same,NF-kB reporter,[1]; agonist: LPS 0.1 ug/mL,0.997 ± 0.097
same,NF-kB reporter,[1]; agonist: MPLA […],0.97 ± 0.033
same,IRF reporter,[2]; agonist: 3'3'-cGAMP 10 ug/mL,1.26 ± 0.25
same,IRF reporter,[2]; agonist: LPS 0.1 ug/mL,0.999 ± 0.049
same,IRF reporter,[2]; agonist: MPLA […],1.07 ± 0.17
same,viability score,[3],0.996 (active)
N#Cc1ccc(C(=O)Nc2nc(-c3cccs3)c(C(=O)C(F)(F)F)s2)cc1,NF-kB reporter,[1]; [4],0.789 ± 0.091
same,NF-kB reporter,[1]; agonist: LPS 0.1 ug/mL,1.06 ± 0.13
same,NF-kB reporter,[1]; agonist: MPLA […],1.09 ± 0.17
same,IRF reporter,[2]; agonist: 3'3'-cGAMP 10 ug/mL,0.958 ± 0.03
same,IRF reporter,[2]; agonist: LPS 0.1 ug/mL,1.36 ± 0.21
same,IRF reporter,[2]; agonist: MPLA […],1.54 ± 0.27
same,viability score,[3],1.03 (active)
Cc1ccccc1C(=O)N1CC(S(=O)(=O)CC(C)C)C1,NF-kB reporter,[1]; [4],0.961 ± 0.082
same,NF-kB reporter,[1]; agonist: LPS 0.1 ug/mL,0.907 ± 0.076
same,NF-kB reporter,[1]; agonist: MPLA […],0.854 ± 0.052
same,IRF reporter,[2]; agonist: 3'3'-cGAMP 10 ug/mL,1.04 ± 0.071
same,IRF reporter,[2]; agonist: LPS 0.1 ug/mL,1.04 ± 0.13
same,IRF reporter,[2]; agonist: MPLA […],0.899 ± 0.38
same,viability score,[3],1.02 (active)
O=C(O)CN1C(=O)c2cccc3cccc(c23)C1=O,NF-kB reporter,[1]; [4],1.11 ± 0.083
same,NF-kB reporter,[1]; agonist: LPS 0.1 ug/mL,0.935 ± 0.053
same,NF-kB reporter,[1]; agonist: MPLA […],1.01 ± 0.039
same,IRF reporter,[2]; agonist: 3'3'-cGAMP 10 ug/mL,0.934 ± 0.053
same,IRF reporter,[2]; agonist: LPS 0.1 ug/mL,0.911 ± 0.14
same,IRF reporter,[2]; agonist: MPLA […],0.956 ± 0.22
same,viability score,[3],0.998 (active)
Cc1ccc(N2C(=O)C(=Cc3cccc([N+](=O)[O-])c3)SC2=S)cc1,NF-kB reporter,[1]; [4],0.957 ± 0.088
same,NF-kB reporter,[1]; agonist: LPS 0.1 ug/mL,0.944 ± 0.08
same,NF-kB reporter,[1]; agonist: MPLA […],0.949 ± 0.11
same,IRF reporter,[2]; agonist: 3'3'-cGAMP 10 ug/mL,0.623 ± 0.035
same,IRF reporter,[2]; agonist: LPS 0.1 ug/mL,1.26 ± 0.19
same,IRF reporter,[2]; agonist: MPLA […],1.38 ± 0.29
same,viability score,[3],0.996 (active)
CC(C)(C)C(O)/C=C/c1ccc2c(c1)OCO2 (stereo not given),NF-kB reporter,[1]; [4],1.19 ± 0.066
same,NF-kB reporter,[1]; agonist: LPS 0.1 ug/mL,1.26 ± 0.11
same,NF-kB reporter,[1]; agonist: MPLA […],1.03 ± 0.055
same,IRF reporter,[2]; agonist: 3'3'-cGAMP 10 ug/mL,0.45 ± 0.029
same,IRF reporter,[2]; agonist: LPS 0.1 ug/mL,0.877 ± 0.16
same,IRF reporter,[2]; agonist: MPLA […],1.01 ± 0.17
same,viability score,[3],0.819 (active)
Cc1ccc(OCC(=O)N2CCN(c3ccc(-n4cncn4)nn3)CC2)c(C(C)(C)C)c1,NF-kB reporter,[1]; [4],1.11 ± 0.13
same,NF-kB reporter,[1]; agonist: LPS 0.1 ug/mL,0.971 ± 0.085
same,NF-kB reporter,[1]; agonist: MPLA […],1.27 ± 0.037
same,IRF reporter,[2]; agonist: 3'3'-cGAMP 10 ug/mL,0.964 ± 0.07
same,IRF reporter,[2]; agonist: LPS 0.1 ug/mL,0.948 ± 0.099
same,IRF reporter,[2]; agonist: MPLA […],0.87 ± 0.15
same,viability score,[3],0.999 (active)
c1cc2c3c(cccc3c1)-c1nc3ccccc3nc1-2,NF-kB reporter,[1]; [4],0.993 ± 0.17
same,NF-kB reporter,[1]; agonist: LPS 0.1 ug/mL,1.09 ± 0.13
same,NF-kB reporter,[1]; agonist: MPLA […],1.02 ± 0.095
same,IRF reporter,[2]; agonist: 3'3'-cGAMP 10 ug/mL,0.984 ± 0.026
same,IRF reporter,[2]; agonist: LPS 0.1 ug/mL,1.32 ± 0.15
same,IRF reporter,[2]; agonist: MPLA […],1.59 ± 0.3
same,viability score,[3],1.01 (active)
CC(=O)N[C@@H](CS)C(=O)O,NF-kB reporter,[1]; [4],1.1 ± 0.082
same,NF-kB reporter,[1]; agonist: LPS 0.1 ug/mL,1.05 ± 0.096
same,NF-kB reporter,[1]; agonist: MPLA […],1.04 ± 0.052
same,IRF reporter,[2]; agonist: 3'3'-cGAMP 10 ug/mL,0.931 ± 0.065
same,IRF reporter,[2]; agonist: LPS 0.1 ug/mL,0.982 ± 0.076
same,IRF reporter,[2]; agonist: MPLA […],1.04 ± 0.087
same,viability score,[3],0.995 (active)
